# Screening data as filed in PubChem.
# tim23-1 inh – inhibits growth of tim23-1 mutant yeast; S. cerevisiae tim23-1 growth, BacTiter-Glo luminescence, 24 h; inhibition, % at 20 µM; 330,000 tested, 1.3% active;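 active = growth inhibition of the mutant yeast at or above 50%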;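 also: temperature-sensitive mutant grown at 25 °C; plate controls were DMSO-treated mutant yeast for no effect and medium wells lacking yeast for full effect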
# TIM10 inh – inhibits growth of TIM10 yeast strain; AID 463195; inhibition, % at 10 µM; S. cerevisiae TIM10 strain growth, BacTiter-Glo luminescence, 24 h; 330,000 tested, 1.4% active;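 active = inhibition of 40% or more at the single tested concentration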;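 also: wild-type TIM10 isogenic control strain grown at permissive 25 °C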
# tim10-1 inh – inhibits growth of tim10-1 mutant yeast | 330,000 tested, 2.2% active | inhibition, % at 20 µM | S. cerevisiae tim10-1 ts strain growth, BacTiter-Glo, 24 h;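 active = inhibition of at least 40%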;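 also: mutant grown at 25 °C; 0% = DMSO wells with yeast and 100% = wells holding no yeast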
# NALP3 yeast inh – blocks the NALP3 inflammasome reconstituted in yeast. Yeast reconstituted NLRP3/ASC/caspase-1, beta-gal luminescence, 24 h. inhibition, % at 10 µM. 330,000 tested, 0.39% active;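 active = inhibition of 50% or more; inactive = inhibition below 50%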;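 also: plate controls were induced DMSO wells for no effect and uninduced yeast grown without galactose for full effect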
# PfHsp90 set2 – reduces growth (ATP signal) of yeast expressing P. falciparum Hsp90; S. cerevisiae expressing PfHsp90, BacTiter-Glo ATP, 48 h; yeast lacking PDR1 and PDR3 efflux regulators; inhibition, % at 9.4 µM; 310,000 tested, 0.32% active; AID 504621;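 active = every replicate shows inhibition above about 80%, whatever the replicate mean, limit read from the data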;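 also: 0% = DMSO neutral controls and 100% = 20 µM radicicol positive controls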
# NALP1 yeast inh – blocks the NALP1 inflammasome reconstituted in yeast | S. cerevisiae NALP1/ASC/caspase-1 growth, X-gal OD620, 72 h | inhibition, % at 10 µM | 280,000 tested, 0.61% active | AID 2071; in the data active = inhibition mostly above about 24%, no sharp cut-off; inactive = mostly below about 32%
# tim10 confirm – TIM10 yeast growth inhibition, confirmed; shares compounds with TIM10 inh; inhibition, % at 10 µM; S. cerevisiae tim10 strain growth, BacTiter-Glo luminescence, 24 h; AID 463215; 4,600 tested, 63% active;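 active = inhibition of yeast growth at or above a set limit in either of two replicates at 10 µM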;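 also: this counterscreen used the strain with wild-type TIM10; 0% = yeast with DMSO and 100% = medium wells lacking yeast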
# Active calls of the source: *; . = not tested or not shown. In the library only some 4.1% were active in any assay of this set; here they are far more common.
SMILES,tim23-1 inh,TIM10 inh,tim10-1 inh,NALP3 yeast inh,PfHsp90 set2,NALP1 yeast inh,tim10 confirm
COc1ccc(S(=O)(=O)n2nc(-c3cc(OC)c(OC)c(OC)c3)cc2N)cc1OC,10,4,12,23,-19,-37,.
COc1ccc(-c2cn3cc(C(F)(F)F)cc(Cl)c3n2)cc1,31,52*,29,33,8,3,37*
CN(Cc1ccccc1)C(=O)CCS(=O)(=O)c1ccc2c(c1)n(C)c(=O)c(=O)n2C,7,40*,14,6,-6,32,-10
OC(CNCc1ccco1)Cn1c2ccc(Br)cc2c2cc(Br)ccc21 (stereo not given),21,46*,8,6,44,1,65*
O=C(NC1CCCC1)c1cc(COc2ccc3ncccc3c2)on1,-1,-7,-13,13,-10,-68,.
CCOC(=O)N1CCC(NC(=O)CS(=O)Cc2nc(-c3ccc(C)cc3)oc2C)CC1 (stereo not given),1,1,8,-1,-34,11,.
O=C1CCCCN1CCC(=O)N1CCCC(N2CCN(c3ccccc3)CC2)C1 (stereo not given),3,3,13,8,-4,16,.
CC1=NN(/C(=N\c2nnc(C)s2)Nc2ccc(C(C)(C)C)cc2)[C@H](c2ccc(C)cc2)S1,50,52*,34,12,49,1,16
CCN(CC)CCN(C(=O)c1cc2c(ccc3ccccc32)oc1=O)c1nc2cc3c(cc2s1)OCCO3,31,50*,20,14,-10,12,31
CCOCCCNC(=O)/C(C#N)=C/c1ccc(-c2ccc(S(=O)(=O)N3CCOCC3)cc2)o1,20,11,35,20,2,20,.
COc1ccc(OC)c2[nH]c(=O)c(CCNC(=O)c3ccc(Br)o3)cc12,18,47*,25,-15,2,5,12
O=C(CN(C(=O)CNC(=O)c1cccs1)c1ccccc1F)NC1CCCC1,-15,-3,-5,15,9,8,.
CCC(=O)Nc1ccc(C(=O)OCc2ccccc2Cl)cc1,33,58*,37,31,29,-18,48*
COC(=O)c1ccc(N/C=C/C(=O)c2ccccc2)cc1,12,-6,5,12,4,4,.
O=C(NNC(=O)c1cccc2ccccc12)c1cccc(Cl)c1,.,.,.,.,-2,.,.
COc1ccc(/C=C/C(=O)NCCc2c[nH]c3ccccc23)cc1OC,5,53*,-35,23,-34,9,9
Nc1nonc1C(=O)NCCN=Cc1cc(Cc2ccccc2)cc(Br)c1O,-56,51*,13,18,123*,11,67*
Cn1c(=O)c2c(nc(CN3CCN(Cc4ccccc4)CC3)n2Cc2cccc(Cl)c2)n(C)c1=O,17,9,18,27,10,.,.
CC(C)c1ccc(S(=O)(=O)Nc2ccc(-n3cnnn3)cc2)cc1,13,21,23,16,15,.,.
CSc1ccc(C(=S)N2CCCC2)cc1,-8,59*,-2,14,11,-2,3
CC(OC(=O)c1ccc([N+](=O)[O-])s1)C(=O)Nc1ncc(Cl)cc1Cl (stereo not given),23,44*,24,4,-3,8,2
N/C(=N\OC(=O)c1ccc2c(c1)OCO2)c1ccc(Cl)cc1,47,48*,33,46,16,12,46*
CC(=O)c1ccccc1NS(=O)(=O)c1c(C)nn(-c2ccccc2)c1C,48,47*,32,-2,10,-1,30
CCN(CC)S(=O)(=O)c1ccc(C(C)NC(=O)C2CCCN2C(=O)c2cccs2)cc1 (stereo not given),7,2,10,19,18,.,.
O=C(Nc1ccc(S(=O)(=O)N2CCCC2)cc1)c1cc(F)c(F)cc1Cl,36,41*,38,8,-12,0,33*
COC(=O)c1ccc(NC(=S)N2CCN(Cc3ccc(Cl)cc3)CC2)cc1,39,49*,37,42,-14,14,36*
